Screens deposited in PubChem by National Center for Advancing Translational Sciences (NCATS).
FBPA Giardia inh: qHTS Assay for Inhibitors of Fructose-1,6-bisphosphate Aldolase from Giardia Lamblia; A8B2U2; AID 2451, 2010; purified Giardia FBPA; Potency, µM (doses to about 59.6 µM), for inactives: top-dose activity, negative = inhibition, hits mostly inhibitors; 290,000 tested, 0.71% active; note: potency is the fitted concentration of half-maximal effect; % is set by controls: 0 for no effect and ±100 for the full control effect; nearly all actives have a fitted effect of over 55% in size
Target sequence (A8B2U2 whole entry, looked up): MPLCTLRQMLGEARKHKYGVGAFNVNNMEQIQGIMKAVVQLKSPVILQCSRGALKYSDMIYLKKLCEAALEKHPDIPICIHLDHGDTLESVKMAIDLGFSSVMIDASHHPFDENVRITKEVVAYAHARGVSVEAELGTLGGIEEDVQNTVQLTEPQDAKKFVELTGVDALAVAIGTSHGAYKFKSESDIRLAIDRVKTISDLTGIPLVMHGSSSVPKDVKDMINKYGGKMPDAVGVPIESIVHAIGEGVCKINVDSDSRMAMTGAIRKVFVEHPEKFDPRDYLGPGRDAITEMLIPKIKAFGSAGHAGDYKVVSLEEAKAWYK
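40 nM FBPA preincubated 10 min at RT with compound (up to 57.5 uM final), then substrate plus GAPDH/TPI/NAD/arsenate coupling and diaphorase/resazurin added. Fluorescence read after 20 min at RT, 525/598 nm.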
RE007 growth inh: qHTS Assay for Inhibitors of the HIV-1 protein Vpr | S. pombe RE007 Vpr strain, BacTiter-Glo ATP luminescence, 24 h | Potency, µM (top dose mostly 92.2 µM), inactives show top-dose activity change, negative = less growth, most hits filed as inhibitors | 360,000 tested, 0.21% active | AID 651644, 2012; active = well fitted falling curve with a large enough effect; inconclusive = small, poorly fitted or top-dose-only effect; inactive = no such curve, though single readings can be large or run the other way; note: potency is the fitted concentration of half-maximal effect; % is set by controls: 0 for no effect and ±100 for the full control effect; nearly all actives have a fitted effect of over 50% in size
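Fission yeast RE007 carrying one integrated HIV-1 vpr copy, seeded at OD 0.01 in PMG+AL medium with 23 nL pinned compound. Grown 24 h at 30 degrees; viability read by BacTiter-Glo luminescence after 5 min.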
LmPK inhibitor: qHTS Assay for Inhibitors of Leishmania Mexicana Pyruvate Kinase (LmPK). Q27686. Potency, µM (doses to about 57.5 µM), for inactives: at the top dose activity change, negative = inhibition, usual class: inhibitors. purified LmPK, Kinase-Glo ATP luminescence, 1 h. AID 1721, 2009. 290,000 tested, 0.37% active; note: potency is the fitted concentration of half-maximal effect; % is set by controls: 0 for no effect and ±100 for the full control effect
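Purified LmPK (0.1 nM) converted ADP (0.1 mM) to ATP with PEP (0.5 mM) in imidazole buffer pH 7.2 with KCl and MgCl2, 1 h at room temperature. ATP was read by Kinase-Glo luminescence; data normalized to uninhibited and no-enzyme controls.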
TbPYK inhibitor: qHTS of Trypanosoma Brucei Inhibitors. pyruvate kinase (Trypanosoma brucei), Q57TT1. AID 624173, 2012. Potency, µM (highest dose often 76.8 µM), without a hit: top-dose activity, negative = inhibition, most hits filed as inhibitors. 410,000 tested, 0.12% active. TbPYK enzyme, Kinase-Glo Plus ATP luminescence, 45 min; note: potency is the fitted concentration of half-maximal effect; % is set by controls: 0 for no effect and ±100 for the full control effect; nearly all actives have a fitted effect of over 50% in size
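Glycolytic pyruvate kinase of T. brucei was incubated with substrate, test compound and 130 uM ADP for 45 minutes at room temperature. Luminescent Kinase-Glo Plus signal was measured after 10 minutes.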
CHX counter: Cycloheximide Counterscreen for Small Molecule Inhibitors of Shiga Toxin; 300,000 tested, 12% active; cell reporter, cycloheximide protein synthesis inhibition counterscreen; max response, %; AID 2314, 2010; in the data active = max response mostly above about 13%, no sharp cut-off; inactive = mostly below about 14%; note: read at 38.3 µM for the half of the compounds with a filed dose; 0% is about no effect
Shiga toxin inh: A qHTS for Small Molecule Inhibitors of Shiga Toxin; Vero cells, Shiga toxin protein synthesis inhibition reporter; inhibition, % at 38.7 µM; 290,000 tested, 9.2% active; in the data active = inhibition mostly above about 28%, no sharp cut-off; inactive = mostly below about 43%; note: 0% is about no effect
The depositor's hits bear a star; [ ] = another dose, or the depositor's remark. This is one part of a sample in which hits are shown more often than they occur. Unless noted, calls come from the whole dose curve; as a rule, active = well fitted curve in the direction sought with a large enough effect; inconclusive = small, poorly fitted or top-dose-only effect, or another doubt; inactive = no such curve, though single readings can be large; an effect the other way counts as inactive or inconclusive.

`O=C(NCc1nc(-c2ccccc2)cs1)c1ccccc1` gave FBPA Giardia inh 1.0%, RE007 growth inh 5.1%, LmPK inhibitor 2.7%, TbPYK inhibitor 1.0%, CHX counter 19.2* and Shiga toxin inh 29.7*.
CN(C)c1ccc(/C=N/NC(=O)c2cc(-c3ccc4c(c3)OCO4)n[nH]2)cc1 was read as FBPA Giardia inh 3.0%, RE007 growth inh 1.9%, LmPK inhibitor -0.7%, TbPYK inhibitor -7.7%, CHX counter 31.1* and Shiga toxin inh 59.8*.
COc1ccccc1NCc1nnc(-c2ccccc2)o1 was read as FBPA Giardia inh -0.9%, RE007 growth inh -9.7%, LmPK inhibitor 0.2%, TbPYK inhibitor 0.2%, CHX counter 20.4* and Shiga toxin inh 13.9.
Screening Cc1c(Cl)cccc1NC(=O)CSc1nc(=O)n(Cc2cccnc2)c2c1CCC2 returned TbPYK inhibitor 3.5%.
`O=C(CSc1ccc(-c2nc3ccccc3[nH]2)cn1)Nc1ccc2c(c1)OCCO2` gave FBPA Giardia inh -6.0%, RE007 growth inh -1.8%, LmPK inhibitor -1.8%, TbPYK inhibitor 5.6%, CHX counter 18.2* and Shiga toxin inh 15.6.
`O=C(CCCSc1nc2ccccc2s1)NCc1ccc2c(c1)OCO2` gave FBPA Giardia inh -0.8%, RE007 growth inh -16.5%, LmPK inhibitor -3.4%, TbPYK inhibitor -10.7%, CHX counter 17.0* and Shiga toxin inh -19.1.
Screening O=C(/C=C/c1cccs1)c1ccc(N2CCOCC2)cc1 returned FBPA Giardia inh 0.7%, RE007 growth inh -24.3%, LmPK inhibitor -21.2%, TbPYK inhibitor -15.2%, CHX counter -3.6 and Shiga toxin inh 32.9.
Clc1ccc(-n2nnc(-c3cccnc3)n2)cc1Cl was read as FBPA Giardia inh 8.9%, RE007 growth inh 8.0%, LmPK inhibitor -1.2%, TbPYK inhibitor 10.4%, CHX counter 41.0* and Shiga toxin inh 40.9*.
For Cc1ccccc1OCc1nc2ccccc2[nH]1 the results were FBPA Giardia inh -13.4%, RE007 growth inh inconclusive, LmPK inhibitor 17.8µM*, TbPYK inhibitor -2.4%, CHX counter 56.8* and Shiga toxin inh 62.0*.
`COc1ccc(Cl)cc1NC(=S)NCCN1CCOCC1` gave FBPA Giardia inh 0.5%, RE007 growth inh -7.2%, LmPK inhibitor 0.5%, TbPYK inhibitor -3.6%, CHX counter -7.2 and Shiga toxin inh -12.2.
Screening COc1ccc(CNC(=O)c2noc3c2CCCCC3)cc1 returned FBPA Giardia inh 6.1%, RE007 growth inh -16.5%, LmPK inhibitor 4.7%, TbPYK inhibitor 0.2%, CHX counter 25.3* and Shiga toxin inh 85.1*.
For CCc1nn(C(C)C(=O)N2CCN(c3cccc(C(F)(F)F)c3)CC2)c(=O)c2cc3occc3n12 (centres undefined) the results were TbPYK inhibitor 1.6%.
For CCc1c(C)nc2nncn2c1Nc1ccc(C)c(F)c1 the results were TbPYK inhibitor -1.4%.
O=C(NCC1COc2ccccc2O1)c1ccc(-n2cncn2)c([N+](=O)[O-])c1 (centres undefined) was read as RE007 growth inh -11.8% and TbPYK inhibitor -0.8%.
`COc1ccc(NC(=O)CSc2nnnn2C2CC3C=CC2C3)cc1` (centres undefined) gave RE007 growth inh -7.8%, LmPK inhibitor 2.7%, TbPYK inhibitor 5.1%, CHX counter 19.7* and Shiga toxin inh 31.3.
For Cc1cccc(/C(N)=N/OC(=O)c2cccs2)c1 the results were FBPA Giardia inh -5.8%, RE007 growth inh inconclusive, LmPK inhibitor 12.6µM*, TbPYK inhibitor inconclusive, CHX counter 71.2* and Shiga toxin inh 106.1*.
For Cn1c(=O)n(-c2ccc3c(c2)OCO3)c2nc(-c3ccccc3)nc(C(N)=O)c21 the results were TbPYK inhibitor -10.0%.
CC(C)(C)NC(=O)CCCSc1nc2ccccc2s1 was read as FBPA Giardia inh -3.5%, RE007 growth inh -16.3%, LmPK inhibitor -6.3%, TbPYK inhibitor -0.7%, CHX counter 46.7* and Shiga toxin inh 72.1*.
`COc1ccccc1Nc1nc(N)nc(CSc2ncccn2)n1` gave FBPA Giardia inh 0.2%, RE007 growth inh 10.1%, LmPK inhibitor -13.9%, TbPYK inhibitor -9.7%, CHX counter 28.0* and Shiga toxin inh 95.9*.
Screening O=C(NCCCCc1ccccc1)c1ccccc1 returned FBPA Giardia inh 4.6%, RE007 growth inh 19.6%, LmPK inhibitor 5.4%, TbPYK inhibitor 3.4%, CHX counter 15.5* and Shiga toxin inh 27.7.
`COc1cc2[nH]c(C(=O)N(C)Cc3ccccc3)cc2c(OC)c1OC` gave FBPA Giardia inh 10.1%, RE007 growth inh 1.2%, LmPK inhibitor 2.8%, TbPYK inhibitor 5.1%, CHX counter 1.4 and Shiga toxin inh -5.8.
For CCN(CC)CCCNC(=O)c1oc2c(c1C)-c1nn(Cc3ccc(Cl)cc3)cc1CC2 the results were TbPYK inhibitor -3.4%.
`O=C(Nc1ccc(N2CCOCC2)c(F)c1)c1ccncc1` gave FBPA Giardia inh -9.1%, RE007 growth inh -7.9%, LmPK inhibitor -3.6%, TbPYK inhibitor -0.4%, CHX counter 17.9* and Shiga toxin inh 60.8*.
Screening C(=N\NC1=Nc2cccc3cccc1c23)/c1ccccc1 returned FBPA Giardia inh -21.0%, RE007 growth inh -2.1%, LmPK inhibitor 0.9%, TbPYK inhibitor 2.8%, CHX counter 86.8* and Shiga toxin inh 42.7*.
COc1ccccc1OCCCOc1c(C)cc(C)cc1Br was read as FBPA Giardia inh 4.3%, RE007 growth inh -2.1%, LmPK inhibitor 0.5%, TbPYK inhibitor -5.4%, CHX counter 9.6 and Shiga toxin inh 19.0.
For Nc1nc(-c2ccc3c(c2)CCO3)cs1 the results were FBPA Giardia inh -3.4%, RE007 growth inh 6.1%, LmPK inhibitor -13.1%, TbPYK inhibitor -0.4%, CHX counter 38.4* and Shiga toxin inh 98.2*.
For Cc1ccccc1/C=C(\C#N)c1nc(-c2ccc(Cl)cc2)cs1 the results were TbPYK inhibitor 0.3%.
Screening O=C1/C(=C\c2ccc(O)c(O)c2)Oc2cc(O)ccc21 returned FBPA Giardia inh -19.5%, CHX counter 6.7 and Shiga toxin inh 19.3.
CCc1cccc(C)c1Nc1nn2c(=O)c3ccccc3nc2s1 was read as TbPYK inhibitor -18.8%.
Screening S=c1[nH]c(-c2ccccc2)cn1-c1ccccc1 returned FBPA Giardia inh 17.7%, RE007 growth inh 21.6%, LmPK inhibitor inconclusive, TbPYK inhibitor inconclusive, CHX counter 15.8 and Shiga toxin inh 21.1.
